# Compounds with a hit are over-represented: about 3.1% of the library has one in this group of screens.
# MITF act: increases MITF-driven TRPM1 promoter luciferase signal; AID 588334; activation, % at 12.5 µM; SK-MEL-5 TRPM1-promoter luciferase, 24 h; % of positive control, neutral wells = 0; 300,000 tested, 0.75% active;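 active means mean activation of at least 80% with every replicate also reaching 80%; inconclusive means mean reaches 80% but some replicate falls short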;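 further: 0% = neutral control wells and 100% = parthenolide positive control wells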
# esBAF inh: SWI/SNF esBAF complex inhibition. mouse ES cells, Bmi1-luciferase knock-in reporter, 24 h; 100% = twice the neutral-well signal. 350,000 tested, 2% active. reporter increase, % at 12.5 µM; in the data active means activation above about 40%; inconclusive means no clear call, values can overlap the other calls;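 further: 0% = median of the plate's neutral control wells and 100% = double that signal; a rise in the Bmi1 reporter signal indicates esBAF inhibition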
# Statin myotox sup: suppression of simvastatin myotoxicity; rescue of ATP level, % at 7.49 µM; 330,000 tested, 0.78% active; C2C12 myotubes + simvastatin, ATP luminescence, 48 h; scaled: DMSO 0, geranylgeraniol control 100;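 active means mean ATP rescue above about 67%, or every replicate alone reaching that limit, limit read from the data, passing the limit was not always enough; inconclusive means no clear call, values can overlap the other calls; inactive means mean under the limit and some replicate under it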;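 further: myotubes were challenged with 10 µM simvastatin during compound exposure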
# Wnt bcat act: activators of Wnt/beta-catenin signaling. Wnt/beta-catenin reporter cell assay, activator, plate reader. activation, % at 9.35 µM. 300,000 tested, 1.2% active; in the data active means activation above about 30%, passing the limit was not always enough; inconclusive means no clear call, values can overlap the other calls;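 further: 0% = neutral control wells and 100% = positive control wells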
# Rtt109 HAT inh: inhibitors of Candida albicans Rtt109/Vps75 histone acetyltransferase; 330,000 tested, 0.16% active; Q5AAJ8; purified Rtt109/Vps75, ThioGlo CoA-SH fluorescence, 4 h; inhibition, % at 34.9 µM;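 active means inhibition of at least 50% in every replicate; inconclusive means best replicate reaches 50% inhibition but some replicates fall short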
# Target sequence (Q5AAJ8 whole entry, looked up): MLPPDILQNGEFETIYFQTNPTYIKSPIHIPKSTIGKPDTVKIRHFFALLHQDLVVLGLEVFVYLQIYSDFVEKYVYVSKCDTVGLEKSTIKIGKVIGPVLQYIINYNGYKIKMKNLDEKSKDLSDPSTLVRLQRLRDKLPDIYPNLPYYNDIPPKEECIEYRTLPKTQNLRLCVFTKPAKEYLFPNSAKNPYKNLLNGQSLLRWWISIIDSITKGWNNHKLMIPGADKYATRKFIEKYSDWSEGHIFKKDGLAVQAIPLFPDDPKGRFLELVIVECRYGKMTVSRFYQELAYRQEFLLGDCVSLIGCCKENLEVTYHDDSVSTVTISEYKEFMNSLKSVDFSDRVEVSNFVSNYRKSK
# An asterisk follows results filed as active; ? = inconclusive; . = not tested or not shown.
SMILES,MITF act,esBAF inh,Statin myotox sup,Wnt bcat act,Rtt109 HAT inh
CCC(=O)Nc1ccc2c(c1)C(=O)N(C)C[C@@H](OC)[C@H](C)CN(Cc1cncnc1)[C@@H](C)CO2,.,-7.3,0.7,.,.
N#Cc1ccc(-c2cccnc2)nc1SCC(=O)c1ccccc1,.,62.8*,-39.2,2.8,-6.6
O=C(Cn1cnc2c(cnn2-c2ccc(Cl)cc2)c1=O)NCC1CCCO1 (stereo not given),-5.3,-1.3,84.7*,-1.8,7.9
C[C@H](CO)N1C[C@H](C)[C@@H](CN(C)C(=O)C2CCC2)Oc2ncc(-c3cccc(C#N)c3)cc2C1=O,.,-5.0,-15.6,.,.
CCC(=O)Nc1cccc(C(=O)OCC(=O)c2ccccc2Cl)c1,67.0,50.8*,-2.3,.,-3.8
CC(CC(=O)Nc1ccc2c(c1)OCCO2)c1ccccc1 (stereo not given),.,55.1*,-1.2,55.7*,15.1
CC(C)(C)NC(=O)/C=C/c1ccc(C(F)(F)F)cc1,10.5,.,.,76.9*,-4.2
Cc1c(CC(=O)N[C@H](C(=O)O)C(C)C)c(=O)oc2cc3c(cc12)CCC(C)(C)O3,59.7,61.2*,-0.6,34.7*,6.8
CC(C)(Oc1ccc(Cl)cc1)C(=O)NCc1ccco1,1.0,-12.3,122.8*,-5.8,0.1
CC1(C)NC(=O)N(CCOCCSc2ccccc2)C1=O,17.2,61.3*,-8.9,0.4,-21.7
c1ccc(CCCNc2ncnc3nc[nH]c23)cc1,.,21.4,3.8,2.3,-0.6
COC(=O)c1ccc(C2CC(=O)NC3=C2C(=O)CCC3)cc1 (stereo not given),-13.5,-3.6,113.9*,.,5.6
COc1ccc(S(=O)(=O)N(C(=O)C(C)C)c2ccc3oc(=O)sc3c2)cc1,-4.7,-19.9,16.2,-2.2,5.0
O=C(Nc1ccccc1)Nc1nnc(-c2cccs2)s1,72.5,.,.,29.4,-4.2
Nc1ccc(C(=O)Nc2nc3ccccc3s2)cc1,6.9,-16.8,-6.3,35.3*,-14.5
NC(=O)C1CCN(C(=O)c2cnn(-c3ccccc3)c2NC(=O)c2ccco2)CC1,3.2,-4.7,98.5*,.,-5.6
COc1ccc(C2=CC(=O)CC(C)(C)C2=O)cc1,.,.,.,-0.3,.
N/C(=N\OC(=O)c1ccc(Cl)cc1)c1ccc(Cl)cc1,96.0*,10.2,-3.8,-1.4,-5.4
CO[C@@H]1CN(C)C(=O)c2cc(NS(C)(=O)=O)ccc2OC[C@H](C)N(Cc2ccccn2)C[C@@H]1C,.,-4.5,-3.9,.,.
CNC(=O)COc1ccc(Cl)c2cccnc12,-7.2,-8.5,7.6,-1.1,4.9
Nc1nc(CSc2nnnn2-c2ccccc2)nc(N2CCCc3ccccc32)n1,6.3,-8.1,115.1*,.,11.4
C[C@@H]1CN([C@H](C)CO)S(=O)(=O)c2ccc(Br)cc2O[C@H]1CN(C)Cc1cccnc1,.,3.9,-28.8,.,.
CC(C)C1C(C#N)=C(N)Oc2n[nH]c(-c3ccccc3)c21 (stereo not given),.,-6.5,.,0.7,-3.9
C[C@H]1CN([C@@H](C)CO)C(=O)c2cc(NC(=O)Cn3cnnn3)ccc2O[C@@H]1CN(C)C(=O)Nc1ccc(F)cc1,.,-0.7,-9.4,.,.
O=C(NCC[C@@H]1CC[C@@H](NS(=O)(=O)Cc2ccccc2)[C@H](CO)O1)C1CC1,.,5.1,-0.2,.,.
SMILES,MITF act,esBAF inh,Statin myotox sup,Wnt bcat act,Rtt109 HAT inh
CCNC(=O)Nc1ccc2c(c1)C(=O)N(C)[C@H]1CC[C@H](CC(=O)Nc3ccccc3)O[C@@H]1CO2,.,-1.4,11.7,.,.
O=C(C[C@@H]1C[C@@H]2c3cc(NC(=O)Nc4ccccc4)ccc3O[C@@H]2[C@H](CO)O1)NCc1cccc(F)c1,.,-6.0,2.1,.,.
O=C(NC1CCCCCC1)C(=S)NCc1ccccc1,37.0,.,.,-2.8,4.9
CCCn1cnc2c(SCCc3ccccc3)nc(N)nc21,44.0,61.3*,-1.9,1.1,0.1
COc1ccc(-c2nc(-c3cccs3)no2)cc1,-23.3,.,.,8.9,52.3*
O=C(N/N=C/c1ccc2cccnc2c1)c1nc2ccccc2c(=O)[nH]1,66.5,45.8*,2.5,0.1,2.2
Oc1[nH]c2ccccc2c1N=Nc1ccccc1F,37.4,86.2*,4.8,17.7,-3.5
C[C@@H]1CN([C@H](C)CO)C(=O)c2cc(NC(=O)c3ccncc3)ccc2O[C@@H](C)CCCCO[C@H]1CN(C)C(=O)Nc1ccccc1,.,4.0,.,.,.
CC(C)c1ncc(C(O)c2ccccc2)n1C (stereo not given),.,4.4,-1.6,?,0.7
C/C(=N\OC(=O)c1ccc(F)cc1)c1sc(-c2ccc(Cl)cc2)nc1C,71.6,?,-2.1,51.0*,-4.3
CCc1nnc(NC(=O)Nc2ccccc2OC)s1,134.6*,?,1.9,-4.5,5.8

# Screening data from PubChem BioAssay.
